An excerpt weighted towards active compounds, which were near 0.64% of everything screened.
Vif inh = inhibitors of HIV Vif; HEK293T cells, Vif self-association by quenched fluorescence, imaging, 24 h; 340,000 compounds, 0.35% hits; inhibition, % at 7.49 µM; in the data active means inhibition above about 50%, passing the limit was not always enough; inconclusive means no clear call, values can overlap the other calls; inactive means below about 31%
PvdQ acylase = P. aeruginosa PvdQ acylase inhibition. 340,000 compounds, 0.063% hits. inhibition, % at 10 µM. purified PvdQ acylase, fluorescence plate reader. AID 488965; in the data active means inhibition above about 30%, passing the limit was not always enough; inconclusive means no clear call, values can overlap the other calls;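 further: 0% = vehicle neutral wells and 100% = reference inhibitor wells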
AI-2 QS mod = modulators of Vibrio harveyi AI-2 quorum sensing system; 300,000 compounds, 0.4% hits; Vibrio harveyi JMH597 AI-2 luminescence/OD600 ratio, 9 h; stronger effect = lower value; strain lacks LuxN and CqsS sensors; 0 = neutral-control median; activity change, % at 7.5 µM; in the data active means activity change below about -75%, passing the limit was not always enough; inconclusive means no clear call, values can overlap the other calls;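 further: luminescence divided by OD600 gain over 9 h not by final OD600 alone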
PDI turbidity = inhibitors of human protein disulfide isomerase; PDI insulin aggregation turbidity, A650, 90 min; P07237; inhibition, % at 10 µM; AID 588391; 350,000 compounds, 0.052% hits;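 active means mean inhibition across replicates of 30% or more, whatever share of single replicates reach that level; inconclusive means mean inhibition below 30% while every single replicate reaches 30%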
Target sequence (P07237 whole entry, looked up): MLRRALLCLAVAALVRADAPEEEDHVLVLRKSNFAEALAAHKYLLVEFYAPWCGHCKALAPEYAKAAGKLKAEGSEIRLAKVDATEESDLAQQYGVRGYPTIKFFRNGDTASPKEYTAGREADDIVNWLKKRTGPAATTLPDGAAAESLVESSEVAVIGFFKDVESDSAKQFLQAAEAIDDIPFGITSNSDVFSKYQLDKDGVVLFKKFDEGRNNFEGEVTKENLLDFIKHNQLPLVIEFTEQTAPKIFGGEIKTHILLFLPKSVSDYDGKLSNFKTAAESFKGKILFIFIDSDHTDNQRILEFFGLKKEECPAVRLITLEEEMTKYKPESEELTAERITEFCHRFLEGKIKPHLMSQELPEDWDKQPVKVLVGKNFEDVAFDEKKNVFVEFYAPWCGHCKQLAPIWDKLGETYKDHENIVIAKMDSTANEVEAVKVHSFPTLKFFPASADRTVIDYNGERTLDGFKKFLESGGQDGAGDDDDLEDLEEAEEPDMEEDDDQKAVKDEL
ERp5 inh = ERp5 (human) disulfide isomerase inhibition; ERp5 insulin aggregation, absorbance 650 nm, 90 min; inhibition, % at 9.99 µM; 350,000 compounds, 0.05% hits;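 active means mean replicate inhibition above about 25%, with every replicate also reaching it, limit read from the data, passing the limit was not always enough; inconclusive means only one of those two criteria met; inactive means neither criterion met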
Starred values were filed as active, the others as inactive; i = inactive; ? = inconclusive; . = not tested or not shown.

SMILES	Vif inh	PvdQ acylase	AI-2 QS mod	PDI turbidity	ERp5 inh
O=C(NCc1cccc(F)c1)c1cccc2c1C(=O)c1ccc(N3CCC(Cc4ccccc4)CC3)cc1S2(=O)=O	121*	0	.	-3	.
O=C(CN1C(=O)c2cccc3cccc1c23)Nc1ccc(S(=O)(=O)Nc2nccs2)cc1	-1	-19	-96*	.	.
COc1ccc(N2CCN(CCCNC(=O)C(=O)c3c(C)n(C)c4ccccc34)CC2)cc1	54*	0	21	-1	3
CCN(CC)CCCNc1nc(-c2ccccc2)nc2ccccc12	6	-11	14	14	.
CC1=Nc2ccc3ccccc3c2C1(C)C	53*	1	7	2	-3
CCC1(c2ccccc2)NC(=O)N(CC(=O)NC2(C#N)CCCCC2)C1=O (stereo not given)	-1	8	19	2	0
CC(C)(C)[S@](=O)N1Cc2cc(C(=O)N3CCCCC3)nc(-c3cccc(-c4cccc(C#N)c4)c3)c2[C@@H]1CCO	.	.	.	.	1
O=c1cc(-c2ccc(Cl)cc2)[nH][nH]1	57*	-13	18	3	.
C[C@@H]1CN([C@@H](C)CO)C(=O)c2cc(C#C[C@@H](C)O)cnc2O[C@@H]1CN(C)C(=O)Cc1ccncc1	.	.	.	.	1
Cc1ccc(C(=O)N/N=C/c2ccc(OC(=O)c3ccccc3Cl)cc2)cn1	58*	-1	5	5	2
Cc1ccc(S(=O)(=O)NCc2ccc3c(c2)OCO3)cc1C	-6	36*	7	-7	4
CC(C)NC(=O)Nc1ccc2c(c1)CC(=O)N([C@@H](C)CO)C[C@@H](C)[C@H](CN(C)C(=O)NC1CCCCC1)O2	.	.	.	.	-3
C#CCOCCOCCOCCNc1nc(N2CCN(C(=O)CCCCCCCCCCNC(=O)Cn3cc(CCCCCN)nn3)CC2)nc(N2CCN(C(=O)CCCCCCCCCCNC(=O)[C@H]([C@@H](C)CC)n3cc(CCCCN=C(N)N)nn3)CC2)n1	104*	16	.	-6	.
Cc1ccc(C(=O)c2coc3cc([N+](=O)[O-])c(O)c([N+](=O)[O-])c23)cc1	8	17	-90*	-9	1
Cc1ccc(N2CCN(C(=S)c3ccc(N(C)C)cc3)CC2)cc1	66*	6	19	1	.
O=C(N/N=C/c1ccc(Br)s1)c1c[nH]c2ccccc12	1	16	-77*	8	.
Cc1ccc(C(=O)Nc2nn(C)c3cccc(F)c23)cc1	50*	.	0	-2	1
Cc1ccccc1CN1CCN(C(=O)c2cc(-c3ccncc3)nc3ccccc23)CC1	-5	-6	10	0	-1
CCC1(c2ccccc2)NC(=O)N(CC(=O)NCc2ccc(OC)cc2)C1=O (stereo not given)	0	-6	-80*	7	6
CCOc1ccc(OCCSc2nc3ccccc3o2)cc1	3	-6	23	1	.
CC(C)c1ccc(NC(=O)COc2ccccc2)cc1	-1	-12	-20	5	4
COc1ccccc1Nc1nc2c(C)cccc2cc1C#N	7	5	32	-8	.
Cc1ccc2nc(-c3ccc(SCC(=O)Nc4ccc5c(c4)OCCO5)nc3)[nH]c2c1	-1	-4	22	-6	.
O=C1CCN(Cc2ccc(O)cc2)CCN1[C@H](CO)Cc1ccccc1	54*	-2	5	-20	2
COc1ccc(-c2ccccc2[C@@H]2[C@H](C#N)N(C(=O)c3cccnc3)[C@H]2CO)cc1	.	.	.	.	-5
SMILES	Vif inh	PvdQ acylase	AI-2 QS mod	PDI turbidity	ERp5 inh
CN(C)C=Nc1c(Br)cc(Br)c2nonc12	70*	-10	37	-10	.
COc1ccc(S(=O)(=O)NCc2ccc3c(c2)OCO3)cc1OC	114*	-4	32	5	4
CC(OC(=O)/C(C#N)=C/c1ccc(N(C)C)cc1)C(=O)N(C)c1ccccc1 (stereo not given)	i	-6	32	5	0
O=C(/C=C/c1cccs1)Nc1ccncc1	-5	36*	-8	12	5
CC(=O)Nc1ccc(S(=O)(=O)Nc2nc3ccc(C)cc3s2)cc1	3	23	26	-5	5
O=C(CNc1ccc2ccccc2c1)N/N=C/c1ccc([N+](=O)[O-])o1	-8	-17	-92*	-5	3
COc1ccccc1NC(=S)N1CCN(C(=O)C2CCCO2)CC1 (stereo not given)	64*	9	14	-3	2
O=C(C[C@H]1CC[C@@H](NC(=O)c2ccc3c(c2)OCO3)[C@@H](CO)O1)NCc1ccc(Cl)cc1	.	.	.	.	-8
Cc1c(O)ccc2c(CN3CCOCC3)cc(=O)oc12	7	-8	9	20	-2
COc1ccccc1Oc1coc2cc(OCC(N)=O)ccc2c1=O	59*	-13	13	4	2
CC(=O)N(C)C[C@@H]1Oc2cc(Br)ccc2S(=O)(=O)N([C@H](C)CO)C[C@H]1C	.	.	.	.	6
O=C(NCC(=O)N1CCN(S(=O)(=O)c2cccs2)CC1)c1ccc(Cl)cc1	58*	-7	14	-1	1
O=C(CCC(=O)NNC(=O)COc1ccc(Br)cc1Br)NCc1ccccc1	-8	-2	8	8	0
CCNC(=O)C[C@H]1C=C[C@@H](NC(=O)C2CCC2)[C@@H](CO)O1	.	.	.	.	-3
O=C(Nc1ccc2c(c1)[C@@H]1C[C@@H](CC(=O)N3CCCCC3)O[C@@H](CO)[C@@H]1O2)C1CCOCC1	.	.	.	.	0
COC(=O)C[C@H]1CC[C@H]2[C@@H](COc3ccc(NC(=O)c4cccs4)cc3C(=O)N2C)O1	.	.	.	.	1
COc1ccc(CN(CC(=O)NC2CCCC2)C(=O)CN2C(=O)COc3ccccc32)cc1	54*	0	-10	13	-2
COCC(=O)N(C)C[C@H]1Oc2cc(C#CC(C)(C)O)ccc2S(=O)(=O)N([C@H](C)CO)C[C@H]1C	.	.	.	.	73*
COc1ccc2cc(-c3csc(-c4cccnc4)n3)ccc2c1	15	-11	15	4	.
O=C(Cc1sc(-c2ccccc2)nc1-c1ccccc1)Nc1ccccc1	-1	8	7	1	.
COc1cccc(C(=O)NCC(=O)N/N=C/c2cccc(OC(=O)c3ccc([N+](=O)[O-])cc3)c2)c1	-1	-6	12	-3	3
Fc1ccccc1CSc1nnc(-c2cccnc2)o1	3	-7	-92*	-9	-6
COc1ccc(NC(=O)N(C)C[C@@H]2OCCCC[C@H](C)Oc3ccc(NC(=O)C4CCCCC4)cc3C(=O)N([C@H](C)CO)C[C@H]2C)cc1	.	.	.	.	12
CCCNC(=O)C[C@H]1CC[C@@H]2[C@H](COc3ccc(NC(=O)NCCC)cc3C(=O)N2C)O1	.	.	.	.	-2
Cc1cccn2c(=O)c(/C=C3\SC(=S)NC3=O)c(NCCCN3CCOCC3)nc12	83*	11	17	-3	5
COc1ccc(C[C@H]2CN3C(=NC[C@@H]3Cc3ccc(O)cc3)N2C[C@H](C)NC(=O)CCC2CCCCC2)cc1	-6	-10	27	18	-5
COc1ccc(CN(C)C[C@H]2OCCCC[C@H](C)Oc3ccc(NS(=O)(=O)c4ccccc4)cc3C(=O)N([C@H](C)CO)C[C@H]2C)cc1	.	.	.	.	-5
Cc1noc(C)c1S(=O)(=O)N(C)C[C@H]1Oc2ccc(NS(=O)(=O)c3ccccc3)cc2CC(=O)N([C@@H](C)CO)C[C@H]1C	.	.	.	.	-2
Cc1ccc(S(=O)(=O)c2ccc([N+](=O)[O-])o2)cc1	90*	-5	.	-2	20

Screening data as filed in PubChem BioAssay.
